Source: PubChem BioAssay (Broad Institute)
Yp Topo-I inh: Y. pestis Topo-I inhibition via cleavage products; Y. pestis Topo-I cleavage product accumulation, plate reader; AID 504884; activity, % at 10 µM; 0.064% of 360,000 active; in the data active = activity above about 50%, passing the limit was not always enough
FadD28 FP inh: M. tuberculosis FadD28 bisubstrate binding inhibition | FadD28 bisubstrate probe binding, fluorescence polarization | inhibition, % at 12.5 µM | 0.22% of 360,000 active | AID 588549; in the data active = inhibition above about 8.5%, passing the limit was not always enough
PfHsp40 yeast: rescue of PfHsp40-mediated yeast toxicity; growth rescue, % at 12.5 µM; 0.68% of 340,000 active; S. cerevisiae expressing PfHsp40, growth rescue, ATP luminescence; in the data active = growth rescue above about 28%, passing the limit was not always enough;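 note: yeast W303a lacking pdr1 and pdr3 grown in galactose medium; growth measured after three days at 30 °C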
Mtb BioA inh: inhibitors of Mycobacterium tuberculosis BioA enzyme; purified M. tuberculosis BioA enzyme, plate reader; inhibition, % at 9.99 µM; 0.096% of 360,000 active; AID 602481; in the data active = inhibition above about 40%
PrP 5UTR inh: inhibition of PrP 5' UTR reporter expression; AID 488862; inhibition, % (concentration not given with the values); 0.35% of 340,000 active; cell-based PrP 5' UTR mRNA reporter, plate reader; in the data active = inhibition above about 52%
Large screens that a line does not name were inactive. Rows were chosen to be rich in hits. Some 1.1% of all compounds tested hit in one or more screens of this group.

COc1cc(/C=C2/C(=O)NN(c3ccc(C)c(Cl)c3)C2=O)cc([N+](=O)[O-])c1O	FadD28 FP inh 30
C=CCc1cccc(/C=N/NC(=O)CCCNc2ccc(C)cc2)c1O	PfHsp40 yeast 93 (no result: Mtb BioA inh)
O=C1CC(c2cccnc2)=NN1c1ccccc1	PfHsp40 yeast 91
CCC(C(=O)NC1CCCCC1)n1c(SCc2ccccc2F)nc2ccncc21 (configuration not stated)	FadD28 FP inh 9.3
COc1ccc(N2C(=O)CC(SCC(=O)O)C2=O)cc1 (configuration not stated)	none
Cc1ccc(S(=O)(=O)NC(=O)NCc2ccc3c(c2)OCO3)cc1	PfHsp40 yeast 55
Cc1csc(NC(=O)CSc2nsc(SCC(=O)Nc3nc(C)cs3)c2C#N)n1	none
CNC(=O)c1c(NC(=O)CS(=O)(=O)c2ccc(Cl)cc2)sc(C)c1C	none
C[C@H](CO)N1C[C@H](C)[C@H](CN(C)C(=O)c2ccc(F)cc2)Oc2ncc(Br)cc2C1=O	none (no result: Yp Topo-I inh, FadD28 FP inh, PfHsp40 yeast, PrP 5UTR inh)
Cc1cccc(C(=O)NC(=S)Nc2ccccc2C(F)(F)F)c1	none (no result: Mtb BioA inh)
O=C(C[C@H]1CC[C@@H]2[C@H](COC[C@@H](O)CN2S(=O)(=O)c2cccc(F)c2)O1)NC1CCC1	none (no result: Yp Topo-I inh, FadD28 FP inh, PfHsp40 yeast, PrP 5UTR inh)
CCCCOc1ccc2c(c1)C(=O)c1cc(O)ccc1-2	PfHsp40 yeast 284 (no result: Mtb BioA inh)
C=CCC[C@H](Cc1ccc(F)cc1)C(=O)OC[C@H](Cc1c[nH]c2ccccc12)NC(=O)[C@H](CC=C)CC(=O)NCCO	PfHsp40 yeast 32
Cc1noc(C)c1S(=O)(=O)Nc1ccc2c(c1)C(=O)N([C@@H](C)CO)C[C@@H](C)[C@@H](CN(C)C(=O)Nc1ccc(F)cc1)OCCCC[C@@H](C)O2	none (no result: Yp Topo-I inh, FadD28 FP inh, PfHsp40 yeast, PrP 5UTR inh)
COc1ccc(N(C(=O)c2ccncc2)S(=O)(=O)c2ccc(F)cc2)cc1	PfHsp40 yeast 436
C[C@@H]1CN([C@H](C)CO)C(=O)c2cc(NC(=O)Nc3ccc(C(F)(F)F)cc3)ccc2O[C@H]1CN(C)S(=O)(=O)c1cccs1	FadD28 FP inh 21
S=C(NC1CCCC1)N1CCN(c2cccc(Cl)c2)CC1	PfHsp40 yeast 47 (no result: Mtb BioA inh)
Cc1cccc(N=C2NC(=O)/C(=C/C=C/c3ccco3)S2)c1C	FadD28 FP inh 11 (no result: Mtb BioA inh)
Clc1ccc(COC(Cn2ccnc2)c2ccc(Cl)cc2Cl)cc1 (configuration not stated)	Yp Topo-I inh 62, PfHsp40 yeast 93
O=C(C[C@@H]1C=C[C@H](NC(=O)c2ccncc2)[C@H](CO)O1)NCCc1ccncc1	none (no result: Yp Topo-I inh, FadD28 FP inh, PfHsp40 yeast, PrP 5UTR inh)
Oc1c(Br)cc(Br)cc1Br	none
CC(C)CN=Cc1c(O)c([N+](=O)[O-])cc2oc3c(c12)CCCC3	PfHsp40 yeast 484 (no result: Mtb BioA inh)
CCS(=O)(=O)c1ccc(N=Nc2ccc(O)c3ncccc23)c(OC)c1	PfHsp40 yeast 214 (no result: Mtb BioA inh)
C[C@@H]1CN([C@@H](C)CO)C(=O)c2cc(C#CCN(C)C)cnc2O[C@H]1CN(C)C(=O)Nc1cccc(F)c1	none (no result: Yp Topo-I inh, FadD28 FP inh, PfHsp40 yeast, PrP 5UTR inh)
COc1cc(/C=C2/C(=O)NN(c3cccc(Cl)c3)C2=O)cc(OC)c1O	FadD28 FP inh 11
Oc1c(C(Nc2nccs2)c2ccc(C(F)(F)F)cc2)ccc2cccnc12 (configuration not stated)	PfHsp40 yeast 84 (no result: Mtb BioA inh)
Cc1ccc(CSCCNC(=O)c2ccc(N(C)S(=O)(=O)c3ccccc3)cc2)cc1	FadD28 FP inh 8.8 (no result: Mtb BioA inh)
FC(F)(F)Oc1ccc(NC(=S)Nc2ccc(OC(F)(F)F)cc2)cc1	PfHsp40 yeast 145.2 (no result: Mtb BioA inh)
Cc1ccccc1-c1ccc2c(c1)O[C@@H](CN(C)Cc1ccc(C(=O)O)cc1)[C@@H](C)CN([C@@H](C)CO)S2(=O)=O	none (no result: Yp Topo-I inh, FadD28 FP inh, PfHsp40 yeast, PrP 5UTR inh)
C=CCC[C@@H](Cc1ccc(F)cc1)C(=O)OC[C@H](Cc1c[nH]c2ccccc12)NC(=O)[C@@H](CC=C)CC(=O)NCCO	PfHsp40 yeast 33
C/C=C/c1ccc([C@H]2[C@@H](CNS(C)(=O)=O)N(CC3CC3)[C@H]2CO)cc1	none (no result: Yp Topo-I inh, FadD28 FP inh, PfHsp40 yeast, PrP 5UTR inh)
Cc1ccc(CSCCNC(=O)c2ccc(Cl)c(S(=O)(=O)N3CCOCC3)c2)cc1	FadD28 FP inh 34
CN(C)c1ccc(N=Nc2ccc(S(=O)(=O)O)cc2)c2ccccc12	FadD28 FP inh 14
COC(=O)c1cc2c(cc1[N+](=O)[O-])OCO2	none (no result: Mtb BioA inh)
Cc1cccnc1Nc1nc(-c2ccccn2)cs1	PfHsp40 yeast 77
CC1=NN(c2ccccc2)C(=O)/C1=C/c1c(O)n(-c2ccc(F)cc2)[nH]c1=O	FadD28 FP inh 18.5
Cc1nc(N2CCc3ccccc3C2)[nH]c(=O)c1Cc1ccccc1	none (no result: Mtb BioA inh)
CCN1[C@@H]2c3ccc(-c4cccc(F)c4)c(=O)n3C[C@@H]2[C@@H](CO)[C@@H]1C(=O)N[C@H](C)c1ccccc1	none (no result: Yp Topo-I inh, FadD28 FP inh, PfHsp40 yeast, PrP 5UTR inh)
CCc1ccc(C(C)NC(=S)NCc2ccc(F)cc2)cc1 (configuration not stated)	PfHsp40 yeast 227
O=C(Nc1ccc(NC(=O)c2ccco2)cc1)c1ccco1	none
Cc1ccc(/C=N/Nc2cccc(C(=O)O)c2)s1	none
CCCOc1ccc(N2C(=O)CC(N3CCC(C(=O)OCC)CC3)C2=O)cc1 (configuration not stated)	PfHsp40 yeast 523
O=C1C=C(O)c2[nH]c(=O)ccc2C1=O	none (no result: Mtb BioA inh)
CCN1C(=O)N[C@@H](c2ccccc2)[C@@H](C(=O)OC)[C@H]1C	PfHsp40 yeast 33
COC(=O)[C@]1(C)CCC[C@@]2(C)C3CC[C@@]4(C)C[C@]3(CCC21)CC(=O)N4 (some centres not stated)	none
O=C1C=C(O)c2c(O)cc(O)c(O)c2C1=O	PfHsp40 yeast 248
COc1ccccc1N(CCC#N)C(=O)CSc1nc(-c2ccccc2)cn1N	PfHsp40 yeast 36
C(=N\N1CCOCC1)/c1ccsc1	PfHsp40 yeast 94
C[C@@H]1CN([C@@H](C)CO)C(=O)c2cccc(NS(=O)(=O)c3ccccc3)c2O[C@H]1CN(C)S(=O)(=O)c1ccc(F)cc1	none (no result: Yp Topo-I inh, FadD28 FP inh, PfHsp40 yeast, PrP 5UTR inh)
C[C@H](CO)N1C[C@H](C)[C@H](CN(C)Cc2cccnc2)Oc2cc(-c3cncnc3)ccc2S1(=O)=O	none (no result: Yp Topo-I inh, FadD28 FP inh, PfHsp40 yeast, PrP 5UTR inh)
C[C@@H]1CN([C@@H](C)CO)C(=O)Cc2cc(NC(=O)Nc3ccccc3)ccc2O[C@H]1CN(C)S(=O)(=O)c1ccc(Cl)cc1	none (no result: Yp Topo-I inh, FadD28 FP inh, PfHsp40 yeast, PrP 5UTR inh)
Cc1nc(-n2[nH]c3c(c2=O)CCCC3)[nH]c(=O)c1Cc1ccccc1	PfHsp40 yeast 52
O=C(C[C@@H]1CC[C@H](NC(=O)c2ccncc2)[C@@H](CO)O1)NCC1CC1	none (no result: Yp Topo-I inh, FadD28 FP inh, PfHsp40 yeast, PrP 5UTR inh)
Cc1noc(C)c1S(=O)(=O)Nc1ccc2c(c1)C(=O)N([C@H](C)CO)C[C@@H](C)[C@@H](CN(C)C(=O)Nc1ccc(F)cc1)OCCCC[C@@H](C)O2	none (no result: Yp Topo-I inh, FadD28 FP inh, PfHsp40 yeast, PrP 5UTR inh)
CCOC(=O)C1SC2(C(F)F)CC1(O)c1c(c(OC)c3occc3c1OC)O2 (configuration not stated)	PfHsp40 yeast 38
Cc1ccc(CNC(=O)c2ccc3c(=O)c(O)c(-c4ccc(C)cc4)[nH]c3c2)cc1	PfHsp40 yeast 164
N/C(=N\OC(=O)c1ccc(Cl)cc1)c1ccn[nH]1	PfHsp40 yeast 34
